This excerpt belongs to a sample that is enriched for hits.
HT1080 IDH1KD tx: kills HT-1080 cells with IDH1 knockdown. HT-1080 IDH1 knockdown viability, ATP luminescence, 48 h. Potency, µM (titrated, usually from 46.1 µM), usual class: cytotoxic. hit rate 2% among 360,000. AID 686971
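Luminescent ATP read-out (CellTiter-Glo, 10 min at room temperature) after 48 h compound exposure at 37 °C gave viability of IDH1-knockdown HT-1080 cells. Activity was normalised to DMSO and cell-free wells, then fitted as concentration-response curves.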
IL-1B inflam inh: inflammasome signaling inhibition, IL-1 beta readout. activity change, % at 57.5 µM. hit rate 4.7% among 360,000. THP-1 LPS/ATP IL-1B secretion, AlphaLISA, 16 h; stronger effect = lower value; in the data active means activity change below about -50%; inconclusive means mostly about -30% to -49%
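Secreted IL-1B measured by AlphaLISA bead assay after 16 h compound exposure of THP-1 cells; compounds (final up to 57.5 uM) added 1 h before LPS (250 ng/mL) and ATP (1.25 mM) stimulation; lower signal means less secretion.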
DT40 TDP1 no CPT: qHTS for Inhibitors of human tyrosyl-DNA phosphodiesterase 1 (TDP1): qHTS in cells in absence of CPT; DT40 Tdp1-/- hTDP1 cells, no CPT, ATP luminescence, 48 h; Potency, µM (top dose mostly 46.2 µM), most hits filed as inhibitors; hit rate 15% among 420,000; further: nearly all actives have a fitted effect of over 55% in size
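A cellular qHTS used chicken DT40 cells lacking endogenous Tdp1 but carrying stably transfected human TDP1. Compounds were applied without camptothecin, and cell growth kinetics were judged by ATP-dependent luminescence after ≥48 hr.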
ALOX12 inh: ALOX12 (human) lipoxygenase inhibition | P18054 | purified 12hLO, xylenol orange hydroperoxide absorbance | Potency, µM (series often up to 108 µM), hits mostly inhibitors | hit rate 1.1% among 580,000 | AID 1671190
Target sequence (P18054 whole entry, looked up): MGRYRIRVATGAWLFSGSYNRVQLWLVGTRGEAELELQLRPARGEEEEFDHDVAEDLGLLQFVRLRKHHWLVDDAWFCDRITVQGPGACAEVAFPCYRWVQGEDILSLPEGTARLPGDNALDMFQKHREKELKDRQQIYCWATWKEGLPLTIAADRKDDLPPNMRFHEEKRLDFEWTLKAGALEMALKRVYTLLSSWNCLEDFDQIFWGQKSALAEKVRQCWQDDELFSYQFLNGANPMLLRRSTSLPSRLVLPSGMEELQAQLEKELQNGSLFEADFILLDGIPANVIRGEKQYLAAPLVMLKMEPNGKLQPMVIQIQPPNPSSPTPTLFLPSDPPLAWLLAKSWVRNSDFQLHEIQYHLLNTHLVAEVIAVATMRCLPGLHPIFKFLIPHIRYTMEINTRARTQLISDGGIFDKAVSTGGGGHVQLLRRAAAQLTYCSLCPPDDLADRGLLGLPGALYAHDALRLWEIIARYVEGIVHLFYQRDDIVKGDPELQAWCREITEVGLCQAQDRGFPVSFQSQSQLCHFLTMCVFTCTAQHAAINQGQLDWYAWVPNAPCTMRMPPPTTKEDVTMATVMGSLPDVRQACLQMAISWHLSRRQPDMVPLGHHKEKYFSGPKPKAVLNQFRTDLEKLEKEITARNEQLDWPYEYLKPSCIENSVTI
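Purified human 12hLO (150 nM final) in 25 mM Hepes, 0.01% Triton X-100, pH 7.0 was preincubated 15 min at room temperature with compound. Then 40 uM arachidonic acid was added, 30 min. Hydroperoxide was read by Fe-XO absorbance ratio 573/405 nm.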
DT40 TDP1 CPT: DT40-hTDP1 cell growth loss with CPT. chicken DT40 Tdp1-/-;hTDP1 cells + 20 nM CPT, ATP luminescence, 48 h. Potency, µM (doses to about 46.2 µM), actives largely listed as inhibitors. hit rate 12% among 420,000. AID 686979; further: nearly all actives have a fitted effect of over 55% in size
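Chicken DT40 Tdp1-/- cells stably complemented with human TDP1 were seeded at 400 cells/well in medium containing 20 nM camptothecin, exposed to pin-transferred compounds, and grown at 37 °C for at least 48 hr. Viability was read as ATP luminescence.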
HT1080-NT tox: kills 2HG-producing HT-1080-NT fibrosarcoma cells | Potency, µM (top dose mostly 46.1 µM), usual class: cytotoxic | hit rate 1.6% among 360,000 | AID 686970 | HT-1080-NT fibrosarcoma viability, CellTiter-Glo ATP luminescence, 48 h;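 further: NT is the 2HG producing partner of a matched IDH1 knockdown line; nearly all actives have a fitted effect of over 55% in size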
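750 cells/well, RPMI + 5% FBS; 2 h settle, compound pin-transfer, 48 h at 37 degrees C. CellTiter-Glo 10 min RT, luminescence. Normalized to DMSO and media-only wells.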
A number is an active result; [ ] = remark or other dose. Unless noted, the call rests on the fitted dose curve; in most records, active means well fitted curve in the direction sought with a large enough effect; inconclusive means small, poorly fitted or top-dose-only effect, or another doubt; inactive means no such curve, though single readings can be large; an effect the other way counts as inactive or inconclusive.

`O=C(NCc1ccc(C(F)(F)F)cc1)C1CCCN(c2nc3ncccc3o2)C1` (stereo unspecified) gave ALOX12 inh inactive.
Screening N#Cc1ccc(/C=N/NC(=O)c2cc(-c3cccs3)nc3ccccc23)cc1 returned HT1080 IDH1KD tx 10µM, IL-1B inflam inh inactive, DT40 TDP1 no CPT 21µM, ALOX12 inh inconclusive, DT40 TDP1 CPT 9.2µM and HT1080-NT tox inconclusive.
Screening Cc1ccc(N(Cc2ccccc2)C(=O)c2ccc(F)cc2)cc1 returned HT1080 IDH1KD tx inactive, IL-1B inflam inh inactive, DT40 TDP1 no CPT inconclusive, ALOX12 inh inactive, DT40 TDP1 CPT 21µM and HT1080-NT tox inactive.
`COc1ccccc1C(=O)N1CCn2c(nnc2-c2ccccc2)C1` gave ALOX12 inh inactive.
Screening CCOc1ccccc1CN1CCc2nc(N3CCN(c4ccccc4F)CC3)ncc2C1 returned DT40 TDP1 no CPT 21µM, ALOX12 inh inconclusive and DT40 TDP1 CPT 16µM.
For CSc1nc2ccc(NS(=O)(=O)c3ccc4c(c3)OCCO4)cc2s1 the results were HT1080 IDH1KD tx inactive, IL-1B inflam inh inactive, DT40 TDP1 no CPT 23.1µM, ALOX12 inh inactive, DT40 TDP1 CPT inconclusive and HT1080-NT tox inactive.
CC(C)C(=O)Nc1ccc(F)c(F)c1F was read as ALOX12 inh inactive.
Screening COc1ccccc1N1CCN(C(=S)Nc2ccc(S(=O)(=O)N3CCOCC3)cc2)CC1 returned HT1080 IDH1KD tx inconclusive, IL-1B inflam inh inconclusive, DT40 TDP1 no CPT 15µM, ALOX12 inh inactive, DT40 TDP1 CPT 18µM and HT1080-NT tox inactive.
CCc1ccccc1NC(=O)COC(=O)c1c(C)nsc1NC was read as HT1080 IDH1KD tx inactive, IL-1B inflam inh inactive, DT40 TDP1 no CPT 2.9µM, ALOX12 inh inconclusive, DT40 TDP1 CPT 7.3µM and HT1080-NT tox 4.1µM.
`Cc1cc(Br)cnc1NC(=S)Nc1ccc(F)cc1F` gave HT1080 IDH1KD tx inactive, IL-1B inflam inh inactive, DT40 TDP1 no CPT inconclusive, ALOX12 inh 14µM, DT40 TDP1 CPT inactive and HT1080-NT tox inactive.
Screening O=C(CNS(=O)(=O)c1ccccc1)N1CCc2ccccc2C1 returned HT1080 IDH1KD tx inactive, IL-1B inflam inh inactive, DT40 TDP1 no CPT inactive, ALOX12 inh inactive, DT40 TDP1 CPT inactive and HT1080-NT tox inactive.
For COc1ccc(NC(=O)c2c(NCc3cccs3)sc3c2CCCCC3)c(OC)c1 the results were DT40 TDP1 no CPT 14.6µM, ALOX12 inh inconclusive and DT40 TDP1 CPT inconclusive.
For CCOC(=O)C1=C(CSCC(=O)OC)NC(=O)NC1c1cc(C)ccc1C (stereo unspecified) the results were HT1080 IDH1KD tx inactive, IL-1B inflam inh inactive, DT40 TDP1 no CPT inactive, ALOX12 inh inactive, DT40 TDP1 CPT inactive and HT1080-NT tox inactive.
For COc1cc2c(cc1OC)C(c1ccc(Br)cc1)N(C(=O)c1ccccc1C(=O)O)CC2 (stereo unspecified) the results were HT1080 IDH1KD tx inactive, IL-1B inflam inh inactive, DT40 TDP1 no CPT inactive, ALOX12 inh inactive, DT40 TDP1 CPT inactive and HT1080-NT tox inactive.
Screening C=CCN1C(=O)[C@@H]2Cc3c([nH]c4ccccc34)C(c3ccc(O)cc3)N2C1=S (stereo partly specified) returned HT1080 IDH1KD tx inactive, IL-1B inflam inh inactive, DT40 TDP1 no CPT 16µM, DT40 TDP1 CPT inconclusive and HT1080-NT tox inactive.
O=C(c1cnn2ccccc12)N1CCCC(c2nccn2Cc2ccncc2)C1 (stereo unspecified) was read as ALOX12 inh inactive.
For CCN(CCCNC(=O)C1CCCN(S(=O)(=O)CC)C1)c1cccc(C)c1 (stereo unspecified) the results were HT1080 IDH1KD tx inactive, IL-1B inflam inh inactive, DT40 TDP1 no CPT 15µM, ALOX12 inh inactive, DT40 TDP1 CPT 23µM and HT1080-NT tox inactive.
Cc1cc(C(=O)CN2CCN(CC(=O)Nc3ccccc3Cl)CC2)c(C)n1CCc1cccs1 was read as ALOX12 inh inactive.

Screening data from PubChem BioAssay.
